Test results published in the supplement of paper PMC10849652.
The full data set covers some 8,800 targets. This sample favours those with a hit. About 0.5% of all pairs of compound and target were hits. Values without a mark were called inactive.

Key:
Assay in all cases: log2 fold change, soluble protein after heating vs DMSO (PISA); higher = thermal stabilisation; K562 lysate, 10 uM; active = over 0.2 and 3.5 SD of the protein, either way, in both replicates (recomputed)
[1] = compound: CN1CC[C@H](c2c(O)cc(O)c3c(=O)cc(-c4ccccc4Cl)oc23)[C@H](O)C1 [alvocidib]
Method in brief: (§1)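 Pellets of K562 cells were dounce-homogenised in PBS pH 7.4 with 1 mM MgCl2, and the crude extract was held at 1 mg/mL protein for a 30 min treatment with 10 μM compound. Aliquots were heated for 3 min over 48°C-58°C and pooled before NP-40 was added to 0.5% at 4°C. The supernatant from 21,000xg for 90 min was quantified by TMTpro 16plex LC-MS/MS with channel sums equalised. Values are reported from duplicates as log-two fold change in thermal stability relative to solvent controls.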

[2] = compound: CN1CCc2c(c3ccccc3n2Cc2ccc(C(=O)NO)cc2)C1 [Tubastatin A]
Method in brief: as §1

[3] = compound: CNC(=O)C1=CC=CC=C1NC2=NC(=NC=C2Cl)NC3=C(C=C(C=C3)N4CCOCC4)OC
Method in brief: as §1

[4] = compound: CNC(=O)c1ccc(Nc2ncc(C(F)(F)F)c(NCc3nccnc3N(C)S(C)(=O)=O)n2)cc1 [defactinib]
Method in brief: as §1

[5] = compound: CNc1nc(-c2ccc3c(N)n[nH]c3c2)cc(N2C[C@@H](C(=O)NC3CCCCC3)CC[C@H]2C)n1
Method in brief: as §1

[6] = compound: COC(=O)N[C@@H](C)CNc1nccc(-c2cn(C(C)C)nc2-c2cc(Cl)cc(NS(C)(=O)=O)c2F)n1 [encorafenib]
Method in brief: as §1

[7] = compound: COC(=O)[C@H](CCSC)NC(=O)C1=C(C=C(C=C1)NC[C@H](CS)N)C2=CC=CC=C2
Method in brief: as §1

[8] = compound: COc1cc(Nc2ncc3c(n2)-c2ccc(Cl)cc2C(c2c(F)cccc2OC)=NC3)ccc1C(=O)O [alisertib]
Method in brief: as §1

[9] = compound: COc1cc2nc(-c3cc(F)ccc3O)nc(N[C@@H]3CNC[C@H]3C(C)(C)O)c2cc1OC
Method in brief: as §1

[10] = compound: COc1cc2ncnc(Nc3ccc(F)c(Cl)c3)c2cc1OCCCN1CCOCC1 [gefitinib]
Method in brief: as §1

Chain of UniProt Q9P281 (Q9P281 whole entry, looked up): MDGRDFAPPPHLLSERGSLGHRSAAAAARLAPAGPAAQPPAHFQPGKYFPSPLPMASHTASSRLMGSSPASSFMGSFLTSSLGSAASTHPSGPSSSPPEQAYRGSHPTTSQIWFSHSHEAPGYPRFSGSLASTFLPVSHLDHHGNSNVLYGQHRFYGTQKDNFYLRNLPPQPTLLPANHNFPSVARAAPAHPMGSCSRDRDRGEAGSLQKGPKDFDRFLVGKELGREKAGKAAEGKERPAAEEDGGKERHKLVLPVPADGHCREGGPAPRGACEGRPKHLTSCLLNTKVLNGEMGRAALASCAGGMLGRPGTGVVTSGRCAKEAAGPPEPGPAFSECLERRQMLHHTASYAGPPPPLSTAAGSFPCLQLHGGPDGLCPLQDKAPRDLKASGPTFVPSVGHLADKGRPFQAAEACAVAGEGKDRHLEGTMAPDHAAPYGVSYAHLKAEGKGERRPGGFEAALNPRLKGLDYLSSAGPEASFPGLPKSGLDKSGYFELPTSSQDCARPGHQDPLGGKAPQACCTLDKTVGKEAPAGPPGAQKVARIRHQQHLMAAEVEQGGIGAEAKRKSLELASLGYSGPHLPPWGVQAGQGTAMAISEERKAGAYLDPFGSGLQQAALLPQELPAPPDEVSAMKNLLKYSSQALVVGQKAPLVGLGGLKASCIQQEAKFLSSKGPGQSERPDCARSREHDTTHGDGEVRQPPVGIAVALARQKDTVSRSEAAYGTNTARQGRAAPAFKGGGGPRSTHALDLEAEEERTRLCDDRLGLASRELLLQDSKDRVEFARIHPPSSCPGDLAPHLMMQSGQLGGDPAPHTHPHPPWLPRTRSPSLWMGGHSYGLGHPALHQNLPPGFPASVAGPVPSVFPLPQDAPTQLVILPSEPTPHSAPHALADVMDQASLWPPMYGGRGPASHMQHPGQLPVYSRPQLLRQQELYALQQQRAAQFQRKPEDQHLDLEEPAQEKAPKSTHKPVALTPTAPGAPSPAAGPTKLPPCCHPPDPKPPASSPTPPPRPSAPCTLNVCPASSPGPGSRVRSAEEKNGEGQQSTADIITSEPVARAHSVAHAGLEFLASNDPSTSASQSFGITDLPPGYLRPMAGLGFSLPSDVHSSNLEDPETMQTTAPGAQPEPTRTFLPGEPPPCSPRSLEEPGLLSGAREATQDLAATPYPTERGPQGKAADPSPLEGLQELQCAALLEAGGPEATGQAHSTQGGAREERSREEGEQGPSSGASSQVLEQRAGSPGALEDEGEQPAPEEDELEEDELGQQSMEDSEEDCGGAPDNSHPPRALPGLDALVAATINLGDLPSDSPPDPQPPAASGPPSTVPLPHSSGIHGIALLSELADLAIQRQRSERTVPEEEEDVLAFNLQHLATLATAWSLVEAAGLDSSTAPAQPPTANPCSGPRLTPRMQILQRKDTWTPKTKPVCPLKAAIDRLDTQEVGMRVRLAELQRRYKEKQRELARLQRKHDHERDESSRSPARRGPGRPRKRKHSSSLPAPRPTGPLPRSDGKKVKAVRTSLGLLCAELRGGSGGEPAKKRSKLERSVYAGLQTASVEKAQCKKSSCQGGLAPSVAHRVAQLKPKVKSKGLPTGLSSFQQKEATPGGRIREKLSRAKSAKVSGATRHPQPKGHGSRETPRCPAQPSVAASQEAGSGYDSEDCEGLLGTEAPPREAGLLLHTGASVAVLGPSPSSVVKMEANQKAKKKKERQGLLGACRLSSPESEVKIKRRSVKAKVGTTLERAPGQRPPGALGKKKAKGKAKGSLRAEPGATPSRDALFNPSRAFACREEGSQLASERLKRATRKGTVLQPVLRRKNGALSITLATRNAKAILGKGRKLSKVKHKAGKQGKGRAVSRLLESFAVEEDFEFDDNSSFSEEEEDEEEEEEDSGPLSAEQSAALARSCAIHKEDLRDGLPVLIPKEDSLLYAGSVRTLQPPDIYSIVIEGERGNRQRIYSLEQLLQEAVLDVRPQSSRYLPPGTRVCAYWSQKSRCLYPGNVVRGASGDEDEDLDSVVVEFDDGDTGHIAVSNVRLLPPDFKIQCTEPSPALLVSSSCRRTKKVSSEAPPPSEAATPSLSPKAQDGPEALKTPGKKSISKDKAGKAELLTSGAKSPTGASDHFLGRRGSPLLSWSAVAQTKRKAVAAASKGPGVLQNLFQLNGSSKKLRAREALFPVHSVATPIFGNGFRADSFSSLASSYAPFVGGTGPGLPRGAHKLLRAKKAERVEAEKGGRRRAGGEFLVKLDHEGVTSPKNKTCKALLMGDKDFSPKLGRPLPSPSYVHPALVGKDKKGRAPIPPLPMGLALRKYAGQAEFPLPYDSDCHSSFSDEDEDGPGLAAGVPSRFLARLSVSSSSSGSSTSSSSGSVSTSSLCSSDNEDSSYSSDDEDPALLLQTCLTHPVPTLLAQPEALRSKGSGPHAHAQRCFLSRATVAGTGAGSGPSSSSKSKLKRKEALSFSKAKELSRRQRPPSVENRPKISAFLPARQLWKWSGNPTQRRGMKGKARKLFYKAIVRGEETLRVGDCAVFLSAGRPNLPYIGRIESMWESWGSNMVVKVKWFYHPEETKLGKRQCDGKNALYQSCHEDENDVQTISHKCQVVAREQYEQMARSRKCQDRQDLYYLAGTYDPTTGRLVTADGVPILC
Chain of UniProt Q9BRD0 (Q9BRD0 whole entry, looked up): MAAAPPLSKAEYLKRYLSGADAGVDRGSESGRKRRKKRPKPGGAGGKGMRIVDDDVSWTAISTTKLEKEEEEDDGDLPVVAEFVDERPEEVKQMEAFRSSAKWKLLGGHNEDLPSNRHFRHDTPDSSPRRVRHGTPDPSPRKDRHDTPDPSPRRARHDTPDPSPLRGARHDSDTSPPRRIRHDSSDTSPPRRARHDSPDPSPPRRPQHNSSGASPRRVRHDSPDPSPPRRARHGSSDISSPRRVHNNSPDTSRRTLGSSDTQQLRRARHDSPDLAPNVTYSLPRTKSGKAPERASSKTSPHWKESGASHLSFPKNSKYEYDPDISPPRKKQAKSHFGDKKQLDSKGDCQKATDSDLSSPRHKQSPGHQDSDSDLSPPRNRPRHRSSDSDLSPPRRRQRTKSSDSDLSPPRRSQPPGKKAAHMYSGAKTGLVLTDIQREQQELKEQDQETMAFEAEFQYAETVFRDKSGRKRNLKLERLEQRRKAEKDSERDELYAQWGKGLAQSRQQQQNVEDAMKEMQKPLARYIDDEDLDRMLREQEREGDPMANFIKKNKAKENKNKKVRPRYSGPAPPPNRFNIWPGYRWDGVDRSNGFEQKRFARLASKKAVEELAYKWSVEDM
Chain of UniProt Q00536 (Q00536 whole entry, looked up): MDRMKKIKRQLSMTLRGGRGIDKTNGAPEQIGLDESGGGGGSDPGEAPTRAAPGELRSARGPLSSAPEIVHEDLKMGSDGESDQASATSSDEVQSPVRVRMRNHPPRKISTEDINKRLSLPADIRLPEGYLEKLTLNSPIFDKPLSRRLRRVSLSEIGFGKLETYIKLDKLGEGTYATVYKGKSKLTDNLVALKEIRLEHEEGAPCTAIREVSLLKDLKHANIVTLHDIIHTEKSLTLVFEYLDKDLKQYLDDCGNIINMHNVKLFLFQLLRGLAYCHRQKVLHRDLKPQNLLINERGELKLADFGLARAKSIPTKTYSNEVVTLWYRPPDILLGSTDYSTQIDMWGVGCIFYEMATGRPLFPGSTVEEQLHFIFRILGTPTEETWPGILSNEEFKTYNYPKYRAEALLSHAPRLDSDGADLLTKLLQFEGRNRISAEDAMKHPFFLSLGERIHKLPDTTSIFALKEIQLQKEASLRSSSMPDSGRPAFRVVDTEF
Chain of UniProt P13994 (P13994 whole entry, looked up): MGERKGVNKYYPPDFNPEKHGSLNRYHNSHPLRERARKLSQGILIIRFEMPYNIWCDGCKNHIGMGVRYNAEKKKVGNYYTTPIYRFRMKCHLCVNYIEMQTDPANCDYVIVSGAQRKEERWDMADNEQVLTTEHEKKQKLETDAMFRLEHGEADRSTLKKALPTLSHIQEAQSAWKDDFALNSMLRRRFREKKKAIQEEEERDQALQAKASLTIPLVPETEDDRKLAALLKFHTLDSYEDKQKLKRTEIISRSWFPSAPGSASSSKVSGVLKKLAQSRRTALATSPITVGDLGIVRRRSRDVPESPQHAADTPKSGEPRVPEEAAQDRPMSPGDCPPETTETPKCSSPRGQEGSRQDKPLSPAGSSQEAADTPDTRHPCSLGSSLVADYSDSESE
Chain of UniProt Q7Z7K6 (Q7Z7K6 whole entry, looked up): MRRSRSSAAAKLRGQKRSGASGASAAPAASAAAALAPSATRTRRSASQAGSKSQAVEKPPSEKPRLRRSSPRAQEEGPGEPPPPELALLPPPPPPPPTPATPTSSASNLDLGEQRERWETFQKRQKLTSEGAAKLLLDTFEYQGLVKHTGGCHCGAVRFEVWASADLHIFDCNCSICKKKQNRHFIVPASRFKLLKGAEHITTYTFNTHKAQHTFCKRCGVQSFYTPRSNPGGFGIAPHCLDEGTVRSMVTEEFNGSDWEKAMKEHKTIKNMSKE
Chain of UniProt Q9UNH5 (Q9UNH5 whole entry, looked up): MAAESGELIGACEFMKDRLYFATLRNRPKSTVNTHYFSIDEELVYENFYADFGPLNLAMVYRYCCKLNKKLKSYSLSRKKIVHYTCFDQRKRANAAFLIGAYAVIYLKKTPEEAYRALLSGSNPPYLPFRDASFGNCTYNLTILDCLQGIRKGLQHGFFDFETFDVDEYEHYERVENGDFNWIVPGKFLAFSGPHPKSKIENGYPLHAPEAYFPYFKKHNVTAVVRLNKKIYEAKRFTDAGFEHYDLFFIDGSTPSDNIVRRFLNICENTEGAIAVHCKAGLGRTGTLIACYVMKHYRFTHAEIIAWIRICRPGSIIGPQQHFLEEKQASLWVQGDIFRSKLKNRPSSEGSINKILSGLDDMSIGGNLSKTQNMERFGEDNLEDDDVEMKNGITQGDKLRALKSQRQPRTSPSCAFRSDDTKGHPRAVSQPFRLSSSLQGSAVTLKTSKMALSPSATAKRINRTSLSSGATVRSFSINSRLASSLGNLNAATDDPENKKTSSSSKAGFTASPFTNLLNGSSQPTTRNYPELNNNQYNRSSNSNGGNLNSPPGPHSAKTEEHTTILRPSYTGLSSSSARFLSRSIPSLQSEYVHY

Target | log2 fold change [1] | log2 fold change [2] | log2 fold change [3] | log2 fold change [4] | log2 fold change [5] | log2 fold change [6] | log2 fold change [7] | log2 fold change [8] | log2 fold change [9] | log2 fold change [10]
CCDC186 (UniProt Q7Z3E2) | 0.056 | 0.004 | 0.062 | -0.012 | -0.029 | 0.067 | -0.004 | 0.015 | 0.004 | 0.055
ATP6V1B1 (UniProt P15313) | -0.118 | 0.095 | 0.018 | -0.005 | 0.031 | -0.032 | 0.017 | 0.023 | 0.009 | -0.033
BTRC (UniProt Q9Y297) | -0.05 | -0.019 | -0.049 | -0.018 | – | 0.035 | 0.172 | -0.022 | 0.096 | -0.058
ATRIP (UniProt Q8WXE1) | 0.012 | -0.105 | -0.074 | -0.114 | -0.141 | 0.068 | -0.061 | 0.016 | 0.03 | 0.026
C19orf54 (UniProt Q5BKX5) | -0.032 | 0.004 | 0.048 | -0.039 | 0.023 | 0.024 | 0.151 | -0.099 | 0.069 | 0.08
CARHSP1 (UniProt H3BNU9) | -0.027 | – | – | – | – | – | – | -0.107 | -0.003 | -0.213
CASP7 isoform 3 (UniProt P55210) | – | -0.051 | -0.016 | – | -0.059 | 0.16 | 0.379 (active) | -0.058 | 0.079 | 0.108
BUD13 (UniProt Q9BRD0) | 0.033 | -0.015 | -0.022 | – | 0.068 | 0.007 | 0.004 | 0.017 | – | 0.108
CDCA8 (UniProt Q53HL2) | 0.091 | – | 0.054 | 0.144 | -0.061 | 0.003 | -0.044 | 0.034 | – | 0.04
CEP57L1 (UniProt Q8IYX8) | -0.024 | -0.143 | 0.141 | – | -0.09 | 0.118 | -0.023 | -0.003 | – | -0.038
CHD4, A0A2R8Y521 | – | -0.117 | – | – | 0.155 | 0.046 | -0.086 | 0.133 | -0.454 | 0.167
BRD3 (UniProt Q15059) | -0.059 | – | 0.105 | 0.017 | 0.09 | -0.016 | 0.018 | -0.003 | -0.015 | -0.15
CEP41 (UniProt Q9BYV8) | 0.042 | – | 0.083 | 0.015 | 0.073 | 0.001 | -0.139 | 0.029 | -0.059 | 0.011
CCND3 (UniProt P30281) | 0.144 | -0.001 | 0.024 | – | 0.037 | 0.081 | -0.128 | 0.073 | – | 0.201
ATPSCKMT (UniProt Q6P4H8) | – | -0.368 (active) | – | – | -0.027 | -0.176 | 0.17 | – | – | –
CDKL5 (UniProt O76039) | 1.14 (active) | – | – | 0.55 | -0.052 | -0.038 | -0.116 | – | 0.058 | –
CCAR2 (UniProt G3V119) | – | – | – | – | – | – | – | – | -0.032 | –
CAPNS1 (UniProt U3KPR7) | – | – | – | – | – | – | – | -0.069 | 0.024 | 0.165
C16orf70 (UniProt Q9BSU1) | – | 0.075 | 0.082 | 0.216 | -0.005 | 0.04 | -0.135 | – | 0.076 | –
BMT2 (UniProt Q1RMZ1) | -0.004 | – | – | – | – | – | – | 0.025 | – | -0.27
C3AR1 (UniProt Q16581) | 0.055 | – | – | – | – | – | – | 0.358 | – | 0.053
CEP128 (UniProt Q6ZU80) | -0.294 | 0.565 | – | -0.052 | -0.037 | 0.064 | 0.031 | – | – | –
ATXN2 (UniProt F8WB06) | – | – | – | – | -0.09 | – | – | – | – | –

Target | log2 fold change [1] | log2 fold change [2] | log2 fold change [3] | log2 fold change [4] | log2 fold change [5] | log2 fold change [6] | log2 fold change [7] | log2 fold change [8] | log2 fold change [9] | log2 fold change [10]
C9orf72 (UniProt Q96LT7) | 0.001 | 0 | -0.036 | – | 0.058 | 0.125 | 0.259 (active) | 0.014 | 0.102 | -0.106
CAD (UniProt H7BZB3) | 0.005 | – | 0.28 | 0.036 | – | 0.113 | 0.059 | – | – | –
CANX (UniProt D6RHJ3) | – | – | – | 0.174 | – | – | – | 0.068 | 0.07 | -0.242
BICRA (UniProt Q9NZM4) | -0.113 | 0.335 | 0.101 | – | 0.884 (active) | – | – | – | 0.132 | –
CAMK2B (UniProt Q13554) | 0.318 | -0.035 | – | 0.009 | -0.069 | -0.045 | 0.067 | 0.001 | -0.005 | 0.026
CAPNS1 (UniProt K7ES78) | – | -0.074 | 0.001 | 0.035 | -0.068 | – | – | – | -0.083 | –
CDC14A isoform 2 (UniProt Q9UNH5) | – | 0.272 | – | – | – | – | – | 0.075 | 0.019 | 0.078
CDK16 isoform 2 (UniProt Q00536) | – | 0.029 | 0.05 | 0.285 | 0.106 | 0.04 | -0.024 | -0.014 | 0.008 | -0.026
CEP295 isoform 3 (UniProt Q9C0D2) | -0.039 | -0.099 | -0.029 | – | – | -0.154 | 0.149 | 0.018 | -0.016 | -0.041
C15orf39 (UniProt Q6ZRI6) | -0.04 | -0.188 | -0.031 | – | 0.089 | 0.047 | 0.059 | 0.036 | – | -0.067
BAHCC1 (UniProt Q9P281) | -0.569 | – | -0.135 | -0.208 | -0.054 | 0.038 | -0.024 | 0.085 | 0.076 | 0.095
C6orf120 (UniProt Q7Z4R8) | 0.096 | – | 0.031 | – | 0.066 | – | – | – | -0.026 | –
CDC25A (UniProt P30304) | – | -0.406 (active) | -0.121 | – | 0.035 | – | – | 0.005 | 0.019 | -0.002
CDK11A (UniProt Q9UQ88) | 0.077 | -0.172 | -0.011 | – | 0.023 | – | – | -0.023 | -0.037 | 0
ATE1 (UniProt O95260) | -0.024 | – | – | – | – | – | – | – | 0.044 | –
CHCHD7 isoform 4 (UniProt Q9BUK0) | -0.097 | 0.082 | – | -0.009 | -0.141 | 0.005 | -0.003 | 0.177 | 0.027 | 0.118
B3GALT6 (UniProt Q96L58) | – | 0.051 | -0.025 | – | 0.059 | – | – | – | – | –
BRAF, A0A2R8Y8E0 | – | – | – | -0.029 | – | 1.3 | 0.076 | – | – | –
CCP110 (UniProt O43303) | – | -0.045 | -0.115 | 0.181 | 0.008 | 0.075 | 0.125 | – | – | –
ATG4D (UniProt Q86TL0) | – | -0.09 | – | – | -0.008 | -0.031 | -0.155 | – | – | –
CCDC130 (UniProt P13994) | – | -0.066 | -0.275 | – | – | -0.015 | 0.09 | – | – | –
CENPV (UniProt Q7Z7K6) | -0.15 | -0.458 | – | 0.117 | – | 0.323 | -0.045 | -0.205 | – | 0.789
